Most compounds without a hit are left out; they make up all but 12% or so of the library.
Sfp inh = blocks B. subtilis Sfp PPTase activity; Q9F4F7; Biochemical Sfp PPTase activity, qHTS; Potency, µM, for inactives: largest response in the series, negative = inhibition, most hits filed as inhibitors; 3.5% of 310,000 active;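 note: the enzyme is Sfp with the accession as filed and its product quenches rhodamine fluorescence; 0% = enzyme reaction without inhibitor and -100% = no enzyme wells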
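With Hepes-Na pH 7.6 buffer containing 10 mM MgCl2, Sfp (15 nM) modified BHQ-2-YbbR (12.5 uM) using rhodamine-CoA (5 uM). Two reads 30 minutes apart at 525/598 nm yielded each well's rate.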
JMJD2A Tudor inh = blocks the human JMJD2A Tudor domain; AlphaScreen JMJD2A-Tudor / H3K4me3 peptide binding; 4.4% of 390,000 active; O75164; AID 504339; Potency, µM (top dose mostly 114 µM), inactives show top-dose activity change, negative = inhibition, hits mostly inhibitors; note: % is set by controls: 0 for no effect and ±100 for the full control effect; nearly all actives have a fitted effect of over 50% in size
Target sequence (O75164 whole entry, looked up, the tested form may be a part): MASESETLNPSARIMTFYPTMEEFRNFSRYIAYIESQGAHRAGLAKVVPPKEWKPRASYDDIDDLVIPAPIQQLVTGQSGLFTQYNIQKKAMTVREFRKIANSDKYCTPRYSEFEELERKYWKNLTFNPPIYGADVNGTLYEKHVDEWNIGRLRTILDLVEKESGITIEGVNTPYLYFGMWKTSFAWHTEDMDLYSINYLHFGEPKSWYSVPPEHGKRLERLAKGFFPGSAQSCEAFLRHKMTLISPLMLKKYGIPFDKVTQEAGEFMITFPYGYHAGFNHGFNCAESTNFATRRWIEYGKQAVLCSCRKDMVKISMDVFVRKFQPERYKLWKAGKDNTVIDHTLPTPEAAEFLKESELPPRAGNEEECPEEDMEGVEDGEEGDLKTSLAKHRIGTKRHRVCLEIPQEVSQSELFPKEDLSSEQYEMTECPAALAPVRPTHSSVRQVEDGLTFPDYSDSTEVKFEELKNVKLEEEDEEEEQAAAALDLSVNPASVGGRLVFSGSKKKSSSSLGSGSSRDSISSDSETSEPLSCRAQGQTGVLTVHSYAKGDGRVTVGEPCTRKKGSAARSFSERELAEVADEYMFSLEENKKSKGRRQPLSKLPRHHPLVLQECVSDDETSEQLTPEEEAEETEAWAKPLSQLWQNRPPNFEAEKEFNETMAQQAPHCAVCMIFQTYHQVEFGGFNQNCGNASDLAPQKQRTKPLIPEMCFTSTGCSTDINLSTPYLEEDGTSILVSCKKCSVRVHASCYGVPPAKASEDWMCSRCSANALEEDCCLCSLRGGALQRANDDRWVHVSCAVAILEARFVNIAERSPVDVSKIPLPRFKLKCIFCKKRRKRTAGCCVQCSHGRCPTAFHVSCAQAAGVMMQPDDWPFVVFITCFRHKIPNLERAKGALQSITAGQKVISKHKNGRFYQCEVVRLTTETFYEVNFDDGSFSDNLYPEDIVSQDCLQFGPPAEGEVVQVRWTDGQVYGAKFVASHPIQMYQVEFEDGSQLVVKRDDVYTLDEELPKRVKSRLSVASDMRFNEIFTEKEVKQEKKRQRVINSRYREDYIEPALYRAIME
BAZ2B block = blocks human BAZ2B | AlphaScreen BAZ2B-H3K14Ac peptide displacement | AID 504333 | Potency, µM (highest dose often 114 µM), without a hit: at the top dose activity change, negative = inhibition, actives largely listed as inhibitors | 4.4% of 360,000 active; note: % is set by controls: 0 for no effect and ±100 for the full control effect; nearly all actives have a fitted effect of over 60% in size
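AlphaScreen displacement of biotin-H3(5-23)K14Ac peptide (50 nM final) from BAZ2B (50 nM final) in PBS pH 7.4, 0.01% Tween-20; complex preformed 30 min RT, then compounds (top 110 uM) 30 min RT, beads 20 min dark.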
TDP1 block = blocks human tyrosyl-DNA phosphodiesterase 1; Q9NUW8; recombinant TDP1, AlphaScreen DNA substrate cleavage; Potency, µM (doses to about 130 µM), for inactives: at the top dose activity change, negative = inhibition, hits mostly inhibitors; 0.28% of 350,000 active; note: % is set by controls: 0 for no effect and ±100 for the full control effect; nearly all actives have a fitted effect of over 40% in size
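Compounds were preincubated with Tdp1 (1 nM final) for 15 min at room temperature before substrate (15 nM final) started a 5 min reaction; beads (10 ug/ml final) were then added for 10 min before AlphaScreen detection.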
G9a inh = G9a (human) methyltransferase inhibition. 8.8% of 350,000 active. Potency, µM (highest dose often 102 µM), for inactives: at the highest dose activity, negative = inhibition, actives largely listed as inhibitors. AID 504332. Q96KQ7. G9a H3K9 monomethylation, AlphaScreen, 2 h; note: % is set by controls: 0 for no effect and ±100 for the full control effect; nearly all actives have a fitted effect of over 75% in size
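Readings reflect AlphaScreen signal from monomethyl-H3K9 antibody detection. HMT at 20 nM; substrate b-H3K9 500 nM; cofactor SAM 20 uM; 2 h RT reaction; compounds tested as titrations in qHTS with 15 min preincubation.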
HP1b binding inh = inhibitors of HP1-beta chromodomain binding to methylated histone tails; P83916; AlphaScreen HP1-beta / biotin-H3K9me3 peptide binding; Potency, µM (series often up to 114 µM), inactives show top-dose activity change, negative = inhibition, usual class: inhibitors; 0.56% of 390,000 active; AID 540317; note: nearly all actives have a fitted effect of over 70% in size
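Compound inhibition of the preformed complex between 50 nM HP1-beta and 50 nM biotinylated H3K9me3 peptide was read by AlphaScreen. Buffer was PBS pH 7.4 with 0.01% Tween-20. Incubations ran 30 min at room temperature, with 10 ug/mL donor/acceptor beads.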
Numbers without * were called inactive; ? = inconclusive; . = no result shown; [ ] = remark or other dose. Calls come from the whole dose curve; as a rule, active = well fitted curve in the direction sought with a large enough effect; inconclusive = small, poorly fitted or top-dose-only effect, or another doubt; inactive = no such curve, though single readings can be large; an effect the other way counts as inactive or inconclusive. Potency is the fitted concentration of half-maximal effect.

SMILES	Sfp inh	JMJD2A Tudor inh	BAZ2B block	TDP1 block	G9a inh	HP1b binding inh
Cc1nnc(SCC(=O)N2CCN(S(=O)(=O)c3ccccc3)CC2)[nH]c1=O	-21%	-1%	9%	-1%	-48%	36%
O/N=C(\CN1CCCCC1)c1ccccc1	3%	-11%	-10%	.	4%	22%
Cc1cccc(/C=C/C(=O)c2ccc(NC3=NCCCS3)cc2)c1	-14%	45µM*	?	6%	?	-16%
COc1cc(CC(=O)OCC(=O)Nc2ccc3c(c2)OCO3)cc(OC)c1OC	13%	-8%	-3%	7%	?	41%
CCOc1ccc(N2C(=O)C(Cl)=C(N3CCOCC3)C2=O)cc1	-10%	-27%	-29%	.	50µM*	25%
COCCCn1c(=S)[nH]c2sc3c(c2c1=O)CCCC3	-24%	?	-4%	-4%	8.9µM*	2%
CC(=O)c1sc2nc(-c3ccc(C)cc3)c3c(c2c1N)CCCC3	35µM*	-4%	2%	1%	8%	62%
CCc1ccccc1NC(=O)CSc1nccn1C	.	-12%	?	3%	-10%[59 µM]	21%
CCc1cccc(OCC(=O)Nc2cc(S(=O)(=O)N3CCOCC3)ccc2N2CCCC2)c1	11%	-22%	-25%	4%	-6%	13%
COc1cc(C(=O)NCC2CCCO2)cc(OC)c1OC (stereo not given)	17%	-1%	7%	2%	18%[59 µM]	1%
Cc1cccc(NCc2cc(Cl)cc(Cl)c2O)n1	-2%	-14%	-10%	0%	-51%[59 µM]	30%
COc1cc(C(=O)NC(c2ccc(Cl)cc2)c2cc(Cl)c3cccnc3c2O)cc(OC)c1OC (stereo not given)	.	-17%	3%	8%	22%[59 µM]	65%
CC(=O)N1CCc2c(sc(NC(=O)C3CC3)c2-c2nc3ccccc3s2)C1	45µM*	-18%	6%	1%	?	43%
Cc1ccnc2c1ccc1c(C)ccnc12	.	7.1µM*	4.5µM*	1%	?	48%
NC(=O)c1ccsc1NC(=O)COC(=O)/C=C/c1ccccc1	.	-18%	2%	-10%[0.505 µM]	-25%	-11%
CSCCC1COC(c2cccs2)=N1 (stereo not given)	3%	-22%	.	-3%	0.89µM*	14%
c1cncc(CNc2cc(-c3ccoc3)ncn2)c1	56µM*	.	.	.	-25%[0.501 µM]	.
Cc1ccsc1C(=O)Nc1ccccc1N1CCCC1	.	-23%	-36%	.	19%[0.501 µM]	6%
Cn1ncc(Cl)c1C(=O)N/N=C/c1cccc(OC2CSC2)c1	7%	-19%	79µM*	3%	1%	37%
O=C(ONC(=O)C1C2C=CC(C2)C1C(=O)NOC(=O)c1ccccc1)c1ccccc1 (stereo not given)	.	0.79µM*	.	.	.	52%
Cc1cccc(CN2C(=O)/C(=C\c3ccc(C(=O)NCCCN4CCN(C)CC4)cc3)Oc3ccccc32)c1	50µM*	.	-8%[57.1 µM]	5%	?	.
CC(C)c1nc2sc(C(=O)O)c(N)c2c2c1CCCC2	56µM*	-17%	-38%	5%	?	13%
COc1ccc(CNc2nc3nc(C)c(Cl)c(=O)n3[nH]2)cc1	11%	-3%[11.4 µM]	-19%	-5%	56µM*	84%
CCCCCCCCN=C1NC(=O)CS1	-17%	-10%	6%	-4%	22µM*	-6%
COc1ccc(-c2nc(-c3ccccc3)c(-c3ccc(O)cc3)[nH]2)cc1	.	28µM*	35µM*	12%	?	?
SMILES	Sfp inh	JMJD2A Tudor inh	BAZ2B block	TDP1 block	G9a inh	HP1b binding inh
CCc1ccccc1NC(=O)c1cc(=O)c2ccccc2o1	-4%	-9%	-1%	-6%	.	20%
COc1ccc(C2NC(Cc3ccccc3)(C(=O)O)C3C(=O)N(c4ccccc4OC)C(=O)C23)cc1 (stereo not given)	-17%	1%	4%	2%	50µM*	17%
O=c1c(-c2ccc([N+](=O)[O-])cc2)coc2c(O)c(O)ccc12	1%	-36%	40µM*	8%	8.9µM*	2%
COc1ccc2c(Cl)c(C(=O)N/N=C/c3ccc4c(c3)OCO4)sc2c1	?	-31%	-1%[57.1 µM]	2%	2%[12.7 µM]	-4%
COC/C=C/C1=CC2=CC(=O)C(C)(OC(=O)c3cccs3)C(=O)C2=CO1 (stereo not given)	-8%	.	.	5%	.	.
NC(=O)c1ccc2c(c1)S(=O)(=O)c1ccccc1C2=O	-27%	-12%	9%	7%	-1%[2.33 µM]	38%
CCOc1ccc(C2C=C(c3cccc(OC)c3)Nc3nnnn32)cc1 (stereo not given)	.	-11%	-11%	7%	6%[59 µM]	6%
O=CN1CCN(S(=O)(=O)c2ccc(S(=O)(=O)NC3CCCCC3)cc2)CC1	-4%	-1%	7%	1%	45µM*	6%
C(=C\c1sc(Nc2ccccc2)n[n+]1-c1ccccc1)/c1ccccc1	.	56µM*	.	.	.	?
CN(C)c1ccc(C(=O)/C=C/c2ccc(Br)cc2)cc1	-15%	-26%	-5%	1%	?	40%
Cc1nn(-c2ccccc2)c(C)c1S(=O)(=O)O	24%	-18%	?	25µM*	45µM*	22%
CC(C)c1ccc(NC(=O)C2CCCN(S(=O)(=O)c3cccc4cccnc34)C2)cc1 (stereo not given)	.	-6%	2%	12%	1%[59 µM]	31%
COc1ccc(NS(=O)(=O)c2ccc3c(c2)Cc2ccccc2-3)cn1	71µM*	-30%	-37%	4%	-11%[59 µM]	-5%
COc1ccc(N2CCN(C(=O)CC34CC5CC(CC(C5)C3)C4)CC2)c([N+](=O)[O-])c1	?	28µM*	35µM*	0%	?	?
O=C(COc1ccc(F)cc1)Nc1cccc(OCc2cc(=O)n3ccccc3n2)c1	.	-13%	5%	3%	-5%[59 µM]	29%[57 µM]
CC(=O)N(C(C)=O)c1ncn(C)c1S(=O)(=O)Nc1ccccc1	.	-16%	.	.	.	19%
Fc1ccc(CN2C3=NCCN3c3ccccc32)cc1	3%	6%	-2%	.	3%	23%
CC1CCCCC1NC(=O)c1c(O)nc2ccccn2c1=O (stereo not given)	.	?	3%	6%	10%	-19%
